The sample as a whole holds a higher share of hits than the screen did.
PTK2B oligo ant – antagonists of Pyk2 self-association, primary screen, Q293 cells, FERM NanoBiT luminescence, HTS. 99,000 compounds, 0.83% hits. z-score (the deposit names both 25 µM and 10 µM). active compounds read low;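 active means Z-score of -3 or lower, scaled per plate to the spread of control and sample wells; inactive means z-score above -3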;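 further: negative z-score means lost luminescence so less FERM oligomerization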
D1 mod – D1 CRE-luciferase signal change, two-sided – cell-based, HEK293 D1, dopamine EC30, D1 allosteric modulator project, primary screen; D(1A) dopamine receptor (Homo sapiens), P21728; dopamine EC30 potentiation; actives deviate in either direction; B-score at 10 µM; 58,000 compounds, 5.9% hits; AID 641, 2007;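 active means luminescence count or its row- and column-corrected plate score outside the 99.7% band of the plate's sample wells, on either side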
FAK inh – FAK kinase inhibitors, primary screen, biochemical; biochemical FAK kinase activity assay; inhibition, %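 (tested at 7 µM)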; 97,000 compounds, 0.84% hits; Focal adhesion kinase 1 (Homo sapiens), Q05397; in the data active means inhibition above about 19%
DAT uptake mod – changed hDAT dopamine uptake under cocaine IC80, either direction, primary screen, cocaine antagonist project, cell-based, LLC-PK1 hDAT, [14C]-dopamine uptake, MLSMR; Sodium-dependent dopamine transporter (Homo sapiens), Q01959; LLC-PK1 hDAT cells, [14C]-dopamine uptake with cocaine IC80; actives deviate in either direction; B-score at 10 µM; 110,000 compounds, 1.3% hits;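 active means Z score or B-score, a plate-position-corrected score, falls beyond the plate's 99.7% confidence bounds, in either direction; inactive means both scores lie inside the 99.7% bounds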
Mac1 fbg enh – enhancers of CD11b/CD18 adhesion to fibrinogen, primary screen, K562 cells, luminescence. Integrin beta-2 (Homo sapiens) + Integrin alpha-M (Homo sapiens), P05107+P11215. ATPlite luminescence. activation, % at 10 µM. 93,000 compounds, 0.07% hits;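 active means 10 µM primary screen giving 50% or more activity, confirmed by 40% or more on retest at that dose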
Target sequence (P05107 whole entry, looked up, other chains not shown): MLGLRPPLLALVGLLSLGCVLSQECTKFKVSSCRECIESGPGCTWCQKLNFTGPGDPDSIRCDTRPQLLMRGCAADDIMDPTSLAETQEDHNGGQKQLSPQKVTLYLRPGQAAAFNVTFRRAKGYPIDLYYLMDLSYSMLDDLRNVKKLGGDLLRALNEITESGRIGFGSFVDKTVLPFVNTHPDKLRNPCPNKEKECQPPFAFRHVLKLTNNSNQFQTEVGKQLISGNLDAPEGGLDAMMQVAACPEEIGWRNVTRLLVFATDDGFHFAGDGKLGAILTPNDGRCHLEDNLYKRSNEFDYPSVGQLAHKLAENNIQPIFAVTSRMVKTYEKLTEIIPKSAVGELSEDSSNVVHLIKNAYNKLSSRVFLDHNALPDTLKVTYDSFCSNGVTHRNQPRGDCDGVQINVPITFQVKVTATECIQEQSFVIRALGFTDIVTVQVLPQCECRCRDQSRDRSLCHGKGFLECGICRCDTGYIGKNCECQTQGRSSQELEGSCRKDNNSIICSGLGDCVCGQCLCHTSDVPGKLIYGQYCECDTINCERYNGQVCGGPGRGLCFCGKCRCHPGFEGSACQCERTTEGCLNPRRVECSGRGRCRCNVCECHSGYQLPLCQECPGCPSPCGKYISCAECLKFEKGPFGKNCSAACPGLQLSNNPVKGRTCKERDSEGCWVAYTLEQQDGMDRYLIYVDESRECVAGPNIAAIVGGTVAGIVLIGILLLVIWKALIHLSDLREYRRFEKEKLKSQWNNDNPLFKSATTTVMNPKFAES
Mac1 fbg inh – inhibitors of CD11b/CD18 adhesion to fibrinogen, primary screen, K562 cells, luminescence; Integrin beta-2 (Homo sapiens) + Integrin alpha-M (Homo sapiens), P05107+P11215; AID 1497, 2009; ATPlite luminescence; Mn2+ added to activate the integrin; inhibition, % at 10 µM; 93,000 compounds, 0.54% hits;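 active means primary inhibition of 50% or more at 10 µM, then 40% or more on retest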
D1 mod confirm – D1 receptor positive allosteric modulators, retest, confirmation, cell-based, HEK293 D1, CRE-luciferase, duplicate; shares compounds with D1 mod; dopamine EC30 potentiation; active compounds read high; luminescence at 10 µM; 2,200 compounds, 88% hits;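 active means luminescence in either of two replicates above the same-plate mean plus 3 SD of the low-dose dopamine control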
D1 no dopamine – D1 receptor agonism without dopamine, confirmation, mechanism study for D1 allosteric modulator project, cell-based, HEK293 D1, CRE-luciferase, secondary assay 1 | shares compounds with D1 mod | luminescence at 10 µM | 1,900 compounds, 0.8% hits | luminescence, no dopamine; active compounds read high; in the data active means luminescence above about 3900
Isoprot counter – alters isoproterenol CRE-luciferase response in HEK293 cells | shares compounds with D1 mod | HEK293 D1 CRE-luciferase, isoproterenol EC30 counter-screen | calls only at 10 µM | 2,200 compounds, 63% hits;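 active means luminescence in either replicate above plate mean of wells with a partly effective reference agonist dose plus 3 SD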;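 further: isoproterenol raises cAMP through native beta-adrenoceptor Gs so signal bypasses D1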
A number is an active result; . = inactive; / = not tested or not shown; + = active, no number.

SMILES | PTK2B oligo ant | D1 mod | FAK inh | DAT uptake mod | Mac1 fbg enh | Mac1 fbg inh | D1 mod confirm | D1 no dopamine | Isoprot counter
O=C(NNS(=O)(=O)c1ccccc1)c1cc2cc3ccccc3nc2s1 | . | / | . | . | / | / | / | / | /
COc1ccc(CNC(=O)C(C)N(Cc2ccco2)C(=O)c2snc(C(N)=O)c2N)cc1 (configuration not stated) | . | . | . | . | . | . | / | / | /
Cc1cc(-c2nc3ccccc3o2)c2ccccc2n1 | . | 14.6 | . | . | . | . | 14660 | / | +
CSc1ccccc1NC(=O)c1ccccc1N(Cc1ccccc1)S(C)(=O)=O | . | / | . | . | . | . | / | / | /
CCOC(=O)C1CCN(Cc2cnc(Oc3ccc(OC)cc3)s2)CC1 | . | / | . | . | / | / | / | / | /
CN1CCN(c2nc(-c3cccs3)nc3ccccc23)CC1 | / | / | / | / | . | . | / | / | /
CSc1ccccc1NC(=O)c1onc(C)c1Cl | / | 1.6 | . | . | . | . | 7308 | . | .
CCc1cc(-c2n[nH]c(C)c2Oc2ccc(C(C)C)cc2)c(O)cc1O | . | / | . | . | . | . | / | / | /
CCOC(=O)C1=C(c2ccccc2)N2CCN=C2S1 | / | . | . | / | / | / | / | / | /
O=C1CCCC(O)=C1C=Nc1ccc(O)cc1 | . | . | . | . | . | . | / | / | /
O=C1c2ccccc2C(O)N1c1ccc(Cl)cc1 (configuration not stated) | / | . | . | . | . | . | / | / | /
O=C(NCC1OCCc2ccccc21)c1ccc(NC(=O)c2ccc(Cl)cc2)cc1 (configuration not stated) | / | / | / | / | . | . | / | / | /
CC(Nc1ccc(Cl)cc1)c1cc(Cl)ccc1O (configuration not stated) | . | / | . | . | / | / | / | / | /
Cc1ncsc1C(=O)Nc1nc2c(s1)CCCC2 | . | . | . | . | . | . | / | / | /
CCOC(=O)c1cc2c(C(F)(F)F)cc(-c3cccnc3)nc2o1 | . | 5.3 | . | . | . | . | 6932 | . | +
C=CCSC1=N/C(=C\c2ccc(C)o2)C(=O)S1 | . | . | . | . | . | . | / | / | /
O=S(=O)(c1cccc(-c2nc3n(n2)Cc2ccccc2-3)c1)N1CCCC1 | . | 4.9 | / | . | . | . | 7316 | . | +
CCn1cc(C(=O)NCc2ccc3c(c2)OCO3)c(=O)c2cc(S(=O)(=O)N3CCOCC3)ccc21 | . | 3.7 | . | . | . | . | 10664 | . | +
Cc1cc(C)nc(SCC(=O)Nc2ncc3c(n2)CC(C)(C)CC3=O)n1 | . | 5.3 | . | . | . | . | 7004 | . | .
CCSc1nnc2c(n1)OC1(CCCC1)Nc1ccccc1-2 | / | 6.55 | . | . | . | . | 15136 | . | +
CCNc1sc(C(=O)c2cccs2)c(N)c1-c1nc2ccccc2s1 | . | . | . | . | . | . | / | / | /
CCOC(=O)CCNC(C(=O)OCC)c1ccccc1 (configuration not stated) | . | / | . | . | . | . | / | / | /
C/C(Cl)=C\Cn1c(Nc2ccccc2)nc2c1c(=O)n(C)c(=O)n2C | . | 14.2 | . | . | . | . | 11964 | / | +
COc1ccc(-c2ccc(=O)n(CC(=O)Nc3cccc(O)c3)n2)cc1OC | . | 29 | . | . | / | / | . | . | .
Cc1ccc(Oc2ccccc2)c(NC=O)c1 | . | 4.95 | . | . | . | . | 12104 | . | .
SMILES | PTK2B oligo ant | D1 mod | FAK inh | DAT uptake mod | Mac1 fbg enh | Mac1 fbg inh | D1 mod confirm | D1 no dopamine | Isoprot counter
CCCn1nc(NS(C)(=O)=O)c2cc3cccc(C)c3nc21 | . | 16 | . | . | . | . | 16772 | . | +
COc1ccccc1C1=Nn2c(nnc2C2CCCCC2)SC1 | . | 11 | . | . | . | . | 20508 | . | +
COc1cccc(-n2c(SCC(=O)Nc3cc(C)on3)nc3c([nH]c4ccccc43)c2=O)c1 | / | 5.7 | . | . | . | . | 10104 | . | +
O=C(CSc1nnc(Cc2cccs2)n1-c1ccc(Cl)cc1)NCc1ccc2c(c1)OCO2 | . | / | . | . | . | . | / | / | /
COc1ccc(Nc2cc(C)nc(N3CCOCC3)n2)cc1 | . | 3.6 | . | . | . | . | 8656 | . | +
O=C(COC(=O)c1ccc(CSc2ccc(Cl)cc2)cc1)Nc1ccccc1 | / | / | / | / | . | . | / | / | /
COc1ccc(NC(=O)C2CCCN2c2ccc(OC)c(OC)c2)cc1OC (configuration not stated) | . | 6 | / | . | . | . | 15612 | . | +
Cc1ccccc1-n1nc(C(=O)c2cccs2)cc(-c2nc3ccccc3[nH]2)c1=N | . | / | . | . | / | / | / | / | /
Cc1nc2nc(C)n(-c3ccccc3)c2s1 | . | 14.9 | . | . | . | . | 21228 | . | +
CCOC(=O)c1cc(-c2ccc(C)o2)nn1CCC#N | . | 5.6 | / | . | . | . | 19640 | . | +
O=C(CNC(=O)c1ccccc1Cl)N/N=C/C=C/c1ccccc1 | / | / | / | / | . | . | / | / | /
Cc1ccc(Nc2nnc(-c3ccncc3)s2)c(Br)c1 | / | / | / | / | . | . | / | / | /
COc1ccc(-c2nc(CN3CCC(C(=O)N4CCc5ccccc54)CC3)c(C)o2)cc1OC | / | 2.8 | . | . | . | . | 6820 | . | +
CCC[C@@H]1CCCO[C@@](C(=O)NCc2ccccn2)(C(F)(F)F)C1 | / | / | / | . | / | / | / | / | /
COC(=O)c1cccc(S(=O)(=O)N2CCC(NC(=O)NC34CC5CC(CC(C5)C3)C4)CC2)c1 | . | 4.6 | . | . | . | . | 11624 | . | .
COc1cccc(-c2cc(C(F)(F)F)nc(N3CCN(c4ccccc4)CC3)n2)c1 | . | / | . | . | . | . | / | / | /
CCn1cc(C(=O)NCCCN(C)c2ccccc2)c(=O)c2cc(S(=O)(=O)N(C)C)ccc21 | / | 5.6 | / | . | . | . | 8908 | . | +
O=C(NCc1nc2ccccc2[nH]1)C1=C[C@@H](c2ccc(C(F)(F)F)cc2)C[C@@H](OCc2ccc(CO)cc2)O1 | / | / | / | . | / | / | / | / | /
COc1ccc(-c2cn3ccccc3n2)cc1OC | . | 12 | . | . | . | . | 12712 | / | +
CCc1nc2sc3ccccc3c(=O)c2c(=O)n1Cc1ccco1 | . | 3.4 | / | -7.3 | / | / | 12936 | . | .
Cc1ccc(Cn2nc(C)c(NC(=O)C3(C)CC3(Br)Br)c2C)cc1 (configuration not stated) | . | / | . | . | / | / | / | / | /

Screening results from PubChem.
